Out of some 69,000 compounds screened, about 8,600 (12%) showed an effect of 50% or more. The entries come from a sample that favours strong results as a whole.
These compounds were tested on Plasmodium berghei (assay: Screen against P. berghei liver stage (PbLuc), transformed with Luciferase, at 10uM). Conditions: tested at 10 uM.
Assay type: functional, HepG2

Structure (SMILES) | INHIBITION [%]
COCC(=O)N1CCCC1c1cccc(C)c1C (stereo unspecified) | 17.1
CN(Cc1cncnc1)[C@@H]1CN(C(=O)C2CC2)[C@@H]2CCCO[C@H]12 | -7.7
O=C(Cc1ccccn1)N1CC[C@]2(C[C@@H](Oc3ncccc3F)CO2)C1 | 35.8
Fc1ccc(Cn2ncc3c2CN(c2noc(C4CC4)n2)C3)cc1 | 33.3
Cc1noc(C)c1-c1nc(C2CCCN(C(=O)CN)C2)ccc1CO (stereo unspecified) | 37.1
CS(=O)(=O)c1cncnc1C1CCCN(C(=O)Nc2ccccc2F)C1 (stereo unspecified) | -8.76
CCN(Cc1nc2c(cnn2C)c(=O)[nH]1)Cc1cccs1 | 44.6
CN(C)CC1(O)CCCN(C(=O)Cn2nc3ccccc3n2)CC1 (stereo unspecified) | -21.8
CN(C(=O)CNc1ccc(C#N)cc1)C1CCCCC1 | -87.7
CC(O)CN1CCN(C(=O)CN(C)c2ccc(C#N)cn2)CC1 (stereo unspecified) | 18.4
Cc1nc2c(c(=O)n1C)CCN(C(=O)CCc1ccccc1O)CC2 | 14.3
CNC(=O)[C@@H]1C[C@H](n2cc(-c3ccc(Cl)cc3)nn2)CN1 | 30.3
CCNC(=O)CN1CCN(c2cc(C)nc(-c3ccncc3)n2)CC1 | 48.1
CCOC(=O)[C@]12CCCN(Cc3ccco3)C[C@H]1CN(S(C)(=O)=O)C2 | 6.67
Oc1nc(N2CCCC2)nc2c1CCN(Cc1ccsc1)CC2 | 61.7
CC(Cn1cccn1)NCc1nc(-c2cccnc2)no1 (stereo unspecified) | 86.8

Structure (SMILES) | INHIBITION [%]
Cc1ccc(C)c(N2CCN(CC3(O)CCNC3)CC2)c1 (stereo unspecified) | 50.5
CC(C)c1nc(CNc2nccc(CCC(F)(F)F)n2)cs1 | 16.2
COc1c(CNCc2ccc(C(=O)NC3CC3)cc2)c(C)nn1C | 13.5
CCCNC(=O)C1CCN(Cc2csc(CC)n2)CC1 | 15.3
COCCN1CCCC2(CCN(Cc3noc(C4CCCC4)n3)C2)C1=O (stereo unspecified) | 9.56
Cc1nc(CN(C)C(=O)c2cc(C)sc2NC(=O)C(C)(C)C)no1 | 18
O=C(NCc1ccc(-n2cncn2)nc1)c1ccc2c(c1)CCC2 | -45.9
CS(=O)(=O)NC1CCN(C(=O)NCc2cc[nH]n2)CC1 | 8.64
CCOc1cc(Cl)ccc1CNC(=O)c1ccc(=O)n(C)c1 | 39.3
CCCc1nnc(NC(=O)NC(C)Cn2cccn2)s1 (stereo unspecified) | -45.6
Fc1ccc(CN2CC[C@H]3O[C@@H](COCC4CCOCC4)CC[C@H]32)cc1 | 56.3
COc1ccc(CC(=O)NC(C)c2nc3cccnc3n2C(C)C)cc1 (stereo unspecified) | 90.5
Cc1ncsc1CN1C[C@@H]2CCCO[C@@H]2[C@H](Nc2ccccn2)C1 | 34.2
CC(C)CC(=O)N1CC(=O)c2sc(Nc3ccc(F)cc3)nc2C1 | 51.5
CC1=CC[C@@H]2CN(C(=O)c3ccc(-c4nnn(C)n4)cc3)C[C@@H]2C1 | 35.8

Reference: ChEMBL document CHEMBL4513216, “Probing the Open Global Health Chemical Diversity Library for Multistage-Active Starting Points for Next-Generation Antimalarials” (ACS Infect Dis, 2020)
